Screen size: about 13,000 compounds; about 3,200 (25%) showed an effect of 50% or more. The list shows a part of the results.

68 molecules from paper PMC4552634, “A New Set of Chemical Starting Points with Plasmodium falciparum Transmission-Blocking Potential for Antimalarial Drug Discovery” (PLoS ONE, 2015) can be followed below.

The test has as its system P. falciparum stage V gametocytes. Also noted: BacTiter-Glo ATP luminescence viability of purified stage V gametocytes in 384-well plates, per cent inhibition versus DMSO. To be noted: 48 h, 5 µM; inhibitor.
`CC[C@H](C)[C@@H](C(=O)N1CCOCC1)N1CC[C@H](NS(=O)(=O)CC(C)(C)c2ccc(Cl)cc2)C1=O` [TCMDC-138910]: the “% Inhibition” value stood at -4.326%.

As for `COc1cccc(NC(=O)c2cc(Br)cc(N3CCN(c4ccncc4)CC3)c2)c1` [TCMDC-135146], the “% Inhibition” value is recorded as 1.077%.

For `CC(C)(C)C(=O)Nc1ccccc1Oc1ccc(Cl)cc1` [TCMDC-137332], the “% Inhibition” value is on record as 6.336%.

`CCc1cn(CCOC)c2ccc(C(=O)N[C@@H](Cc3ccccc3)[C@H](O)CNC(C)(C)CCCC(C)C)cc12` [TCMDC-135259]: the “% Inhibition” value came to 69.62%.

For the molecule `COc1cccc(C2CCN(CCN3CCC(NC(=O)c4ccc(-c5ccc(C(F)(F)F)cc5)cc4)CC3)CC2)c1` [TCMDC-138819], the “% Inhibition” value is listed as 18.98%.

Take `O=C(/C=C/c1ccc(Cl)cc1)NCCCCCN1CCCC(C(=O)Nc2ccc(Cl)cc2)C1` (centres unmarked) [TCMDC-136117]: the “% Inhibition” value came out at 4.842%.

For `O=C(NC1CCC(N2CCN(c3cccc(C(F)(F)F)c3)CC2)CC1)c1cc2ccccc2[nH]1` (stereo not drawn) [TCMDC-132885], the “% Inhibition” value is on record as 32.36%.

For the molecule `CCOc1ccc(NC(C)=O)c(O)c1` [TCMDC-125851], the “% Inhibition” value was 13.93%.

For `O=C(Cn1c(CCc2cccc(F)c2F)nc(=O)c2ccccc21)N(Cc1ccc(-c2ccc(C(F)(F)F)cc2)cc1)C1CCN(C2=NCCS2)CC1` [TCMDC-136537], the “% Inhibition” value is given as 107.4%.

`c1ccc(-c2nnc(-c3ccccn3)nc2NC2CCCCC2)cc1` [TCMDC-123764]: the “% Inhibition” value is 29.34%.

`CN(C)c1cccc2c(S(=O)(=O)Nc3cccc(CCN4CCC(N5CCCCC5)CC4)c3)cccc12` [TCMDC-134066]: the “% Inhibition” value came to 76.83%.

In the case of `CC(C)(C)OC(=O)Cn1cnc2cc(NC(=O)c3cc([N+](=O)[O-])cc([N+](=O)[O-])c3)ccc21` [TCMDC-131910], the “% Inhibition” value stood at -17.84%.

Consider `FC(F)(F)COc1c(CCNCCCCNCCc2ccc3ccccc3c2OCC(F)(F)F)ccc2ccccc12` [TCMDC-137169], for which the “% Inhibition” value came to 119.3%.

For the molecule `Cc1cc(Nc2ccc3ccccc3c2)n2ncnc2n1` [TCMDC-125840], the “% Inhibition” value was 18.77%.

With `COc1ccccc1CCCON1C(N)=NC(N)=NC1(C)C` [TCMDC-131723], the “% Inhibition” value was 17.71%.

Turning to `O=C(Nc1ccc(OC2CCN(Cc3ccsc3)CC2)c(Cl)c1)c1ccco1` [TCMDC-134271], the “% Inhibition” value stood at 9.288%.

In the case of `CCCc1cc(OCCCOc2ccccc2)ccc1OCCCON1C(N)=NC(N)=NC1(C)C` [TCMDC-131328], the “% Inhibition” value was determined as 103.6%.

On to `NC1CCN(Cc2ccc(-c3cccc(-c4nc5ccc(F)cc5[nH]4)c3)cc2)C1` (centres unmarked) [TCMDC-133838], for which the “% Inhibition” value is recorded as 61.76%.

For `O=C(NCc1ccc(Cl)c(Cl)c1)c1ccc(C2CCCN(Cc3ccc4nc[nH]c4c3)C2)cc1` (stereo not drawn) [TCMDC-133068], the “% Inhibition” value came out at 0.7535%.

For the molecule `Cc1cc(=O)[nH]c2cc(Nc3ccnc(Nc4cccc(C(N)=O)c4)n3)ccc12` [TCMDC-138710], the “% Inhibition” value was 20.95%.

Turning to `O=C(N[C@H]1CCN(Cc2ccc(OC3CCN(Cc4ccccc4)CC3)cc2)C1)c1ccc(Cl)c(Cl)c1` [TCMDC-140265], the “% Inhibition” value came out at 57.35%.

Turning to `Cn1c(=O)c2cc(C(=O)NCCCN3CCCCCC3)sc2c2ccccc21` [TCMDC-123889], the “% Inhibition” value is reported as 59.14%.

With `Cc1cccc(CN2CCCC3(CCN(Cc4ccccc4O)C3)C2)c1` (centres unmarked) [TCMDC-124654], the “% Inhibition” value is reported as 29.07%.

With `Cc1ccc(C)c(NC(=O)NCCNc2ccnc(Nc3ccc(F)cc3)n2)c1` [TCMDC-133638], the “% Inhibition” value is listed as 7.929%.

As to `O=C(C=Cc1ccc(Cl)c(Cl)c1)NCCCCCN1CCC(CCNC(=O)c2cccc3ccccc23)CC1` [TCMDC-139565], the “% Inhibition” value is 43.11%.

Regarding `N#Cc1ccc2c(c1)CCN(CCC1CCC(NC(=O)/C=C/c3ccc(Cl)c(Cl)c3)CC1)CC2` (stereo not drawn) [TCMDC-139792], the “% Inhibition” value is reported as -12.21%.

Take `CCCN(CCC)CCCNc1ccc(C(=O)Nc2ccc(C)c(F)c2)cc1[N+](=O)[O-]` [TCMDC-125685]: the “% Inhibition” value is 15.23%.

Take `COc1ccc(-c2cn3c(C(=O)Nc4ccccc4Cl)c(-c4ccccc4)c4c3n2CCCC4)cc1` [TCMDC-125125]: the “% Inhibition” value is -39.86%.

As for `COc1cccc(-c2ccc(C(=O)NC3CCN(Cc4ccc(C(C)(C)C)cc4)CC3)s2)c1` [TCMDC-134353], the “% Inhibition” value amounted to -20.06%.

As to `CN1CCC(NCc2cccc(-c3ccc(S(=O)(=O)NCCc4ccccn4)cc3)c2)CC1` [TCMDC-132214], the “% Inhibition” value was found to be 81.33%.

For `CN1CCN(CC(=O)Nc2ccc(-c3ccc(-c4nc5ccccc5[nH]4)s3)cc2)CC1` [TCMDC-136971], the “% Inhibition” value is -13.63%.

As for `CCOc1ccc2nc3cc(NC(=O)c4ccco4)ccc3c(N)c2c1` [TCMDC-125004], the “% Inhibition” value was determined as 120.6%.

In the case of `C#CCN(Cc1ccc2nc(N)[nH]c(=O)c2c1)c1ccc(C(=O)N[C@@H](CCC(=O)O)C(=O)O)cc1` [TCMDC-131823], the “% Inhibition” value was -7.091%.

With `COc1ccc(CNc2nccc3ccc(-c4ccc(N)nc4)cc23)cc1` [TCMDC-133418], the “% Inhibition” value is 62.64%.

Take `CC(C)Oc1cc2c(cc1NS(=O)(=O)c1ccc(-c3cccs3)cc1)CCN(C)CC2` [TCMDC-141486]: the “% Inhibition” value is 15.65%.

Turning to `CN(C)CCN(C)Cc1cccc(-c2cccc(NC(=O)c3cccc(C#N)c3)c2)c1` [TCMDC-133360], the “% Inhibition” value was found to be 6.032%.

In the case of `Cc1csc(-c2ccc3[nH]cc(C4=CCN(C)CC4)c3c2)n1` [TCMDC-132040], the “% Inhibition” value is -6.013%.

Consider `COc1ccc2nccc([C@@H](O)CN3CCC(NCc4ccc5c(n4)NCCC5)CC3)c2c1` [TCMDC-141460], for which the “% Inhibition” value was 44.65%.

In the case of `O=C(NCCCCN1CCC(c2ccc3c(c2OCCN2CCCC2=O)CCCC3)CC1)c1ccc(-c2ccc(C(F)(F)F)cc2)cc1` [TCMDC-138773], the “% Inhibition” value was found to be 108.1%.

For `COc1ccc(Cn2c(Nc3cccc(C(F)(F)F)c3)nc3ccc(C(=O)NCCN4CCCC4)cc32)cc1Cl` [TCMDC-138531], the “% Inhibition” value is given as -30.77%.

Regarding `Cc1cccc(C)c1N1CCN(C2CCC(NC(=O)c3cc4ccccc4[nH]3)CC2)CC1` (centres unmarked) [TCMDC-132890], the “% Inhibition” value was determined as -33.12%.

Turning to `[O-][s+]1c(Cl)c(-c2ccc(Cl)cc2)c2ccc(Cl)cc21` (centres unmarked) [TCMDC-124011], the “% Inhibition” value came out at 120.8%.

Regarding `Cc1cccc2[nH]c(-c3cccc(-c4cccc(NC(=O)c5cnc[nH]5)c4)c3)nc12` [TCMDC-136936], the “% Inhibition” value stood at -12.17%.

On to `CC(=NNC(=S)NCCc1ccccn1)c1ccccn1` [TCMDC-137895], for which the “% Inhibition” value came to 92.63%.

Consider `Cc1cccc2nc(-c3ccc(-c4ccc(CNCc5cccc(N)c5)cc4)cc3)[nH]c12.O=C(O)C(F)(F)F` [TCMDC-132938], for which the “% Inhibition” value is on record as -30.59%.

In the case of `N=c1n(CCN2CCCC2)c2ccccc2n1CC(O)c1ccc(Cl)c(Cl)c1` (centres unmarked) [TCMDC-124063], the “% Inhibition” value was 70.46%.

Turning to `Nc1ncc(-c2cccc(F)c2)cc1-c1nc2ccc(F)cc2[nH]1` [TCMDC-133132], the “% Inhibition” value was -10.73%.

On to `Cc1cc(C(=O)Nc2ccc3c(c2)CCN3C2CCN(Cc3csc4ccccc34)C2)no1` (stereo not drawn) [TCMDC-135082], for which the “% Inhibition” value was 15.45%.

Regarding `COc1cccc(OC)c1OCCCOc1c(C)nc(N)nc1N` [TCMDC-131352], the “% Inhibition” value is reported as 5.526%.

Regarding `COC(=O)c1cccc(CNCc2cccc(-c3cccc(-c4nc5cccc(C)c5[nH]4)c3)c2)c1.O=C(O)C(F)(F)F` [TCMDC-132946], the “% Inhibition” value is 7.725%.

As for `CC(C)(CNC(=O)C1CCN(Cc2ccc(Cl)cc2)CC1)c1nc(-c2ccc(Cl)c(O)c2)c(-c2ccncc2)[nH]1` [TCMDC-141138], the “% Inhibition” value is -35.73%.

Regarding `CCOC(=O)c1cc(Cl)ccc1OCCCON1C(N)=NC(N)=NC1(C)C` [TCMDC-131705], the “% Inhibition” value was found to be -0.9845%.

Take `O=C(/C=C/c1ccc(Cl)c(Cl)c1)NCCCCCN1CCCN(C(=O)Nc2ccc(Cl)cc2)CC1` [TCMDC-135748]: the “% Inhibition” value is on record as -7.449%.

Take `O=C(Cc1ccccc1)NC(CCN1CCC(O)(c2cccc(C(F)(F)F)c2)CC1)c1ccc(Cl)c(Cl)c1` (centres unmarked) [TCMDC-141711]: the “% Inhibition” value is 14.28%.

Turning to `Oc1ccc(CCNc2nc(NCc3ccccc3-c3cccc(Cl)c3)nc(N3CCNCC3)n2)cc1` [TCMDC-133784], the “% Inhibition” value is on record as -2.358%.

Regarding `O=C(NCc1ccc(F)cc1)c1ccc(N2CCN(c3ccncc3)CC2)cn1` [TCMDC-135157], the “% Inhibition” value is listed as 0.3973%.

For `CC1(C)N=C(N)N=C(N)N1OCCNCc1ccc(Cl)cc1` [TCMDC-131628], the “% Inhibition” value was 11.83%.

As for `COc1nc2c(N3CCN(CCNCc4ccc5c(n4)NC(=O)CS5)CC3)ccnc2cc1F` [TCMDC-135193], the “% Inhibition” value is reported as -2.167%.

As for `Oc1ccc(CCNc2nc(NCCCOc3cccc(CN4CCCCC4)c3Cl)nc(N3CCNCC3)n2)cc1` [TCMDC-134045], the “% Inhibition” value is -20.8%.

As to `COc1ccc2nccc([C@@H](O)CN3CCC(NC(=O)C(c4cc5ccccc5o4)N4CCN(c5ccc(F)cc5)CC4)CC3)c2c1` (stereo partly drawn) [TCMDC-140996], the “% Inhibition” value is reported as -29.58%.

Consider `O=C(Nc1cccc(-c2cccc(-c3nc4ccc(F)cc4[nH]3)c2)c1)Nc1ccc(F)c(F)c1F` [TCMDC-133233], for which the “% Inhibition” value amounted to -45%.

Regarding `CC(Cc1ccc(C2=CCNCC2)cc1)NCC(O)c1cccc(C(F)(F)F)c1` (stereo not drawn) [TCMDC-131537], the “% Inhibition” value amounted to 95.16%.

As to `c1cc(CN2CCN(CCN3CCOCC3)CC2)cc(-c2csc(-c3nc4ccccc4[nH]3)c2)c1` [TCMDC-133921], the “% Inhibition” value is reported as 11.49%.

Consider `OC(CNC1CCCCC1)Cn1c2ccccc2c2ccccc21` (stereo not drawn) [TCMDC-124168], for which the “% Inhibition” value turned out to be 90.81%.

Turning to `COc1ccc(-c2ccc(NC(=O)c3cccc(C#N)c3)cc2)cc1CN1CCCN(C)CC1` [TCMDC-132531], the “% Inhibition” value stood at 38.42%.

As for `CCC[C@@H]([C@@H](CC1CCCCC1)C(=O)N[C@H](C(=O)Nc1nccc(N)n1)C(C)(C)C)N(O)C=O` [TCMDC-138127], the “% Inhibition” value was 6.724%.

On to `Nc1nc(N)c2c(ccc3nn(Cc4ccccc4)cc32)n1` [TCMDC-137757], for which the “% Inhibition” value is recorded as -1.825%.

Consider `CC[C@H]1CN2CC[C@H]1C[C@@H]2[C@@H](O)c1cc(Cl)nc2ccc(OC)cc12` [TCMDC-137467], for which the “% Inhibition” value is given as -42.11%.

In general, % Inhibition refers to the drop in the measured response relative to a control, in per cent.
